# Test results as given in PubChem BioAssay AID504444 (National Center for Advancing Translational Sciences (NCATS), 2011).
# Out of some 360,000 compounds screened, about 7,500 (2.1%) were called active. Inconclusive results (about 20%) are left out. Only a selection was taken, and actives are over-represented in it overall. A number with no mark means an inactive call. Calls come from the whole dose curve; as a rule, active = well fitted inhibition curve with a large enough effect; inconclusive = small, poorly fitted or top-dose-only effect, or effect the other way; inactive = flat fitted curve, though single readings scatter.
# Assay: Nrf2 qHTS screen for inhibitors; note: nearly all actives have a fitted effect of over 60% in size
# Conditions: A549 ARE-Fluc reporter, luciferase luminescence, 18-24 h; series mostly up to 46 µM; activity change, negative = inhibition: at the top concentration
# Text: NIH Molecular Libraries Probe Production Network [MLPCN]
# NIH Chemical Genomics Center [NCGC]
# Assay Provider: Shyam Biswal, Johns Hopkins University
# Nrf2 is a transcription factor that maintains cellular redox homoestasis and protects cells from xenobiotics. Nrf2 binds to the antioxidant response element (ARE) to induce gene expression of a broad spectrum of genes that encode for antioxidants. […] Finding a small molecule that act as an inhibitor of Nrf2 function would represent a novel therapeutic target that could lead to improvement in survival of patients undergoing chemo- and/or radio- therapy.
# This is the Nrf2 activity measured in the luminescent read.
# 1. Shibata, T., et al., Genetic Alteration of Keap1 Confers Constitutive Nrf2 Activation and Resistance to Chemotherapy in Gallbladder Cancer. Gastroenterology, 2008.
# 2. Sjoblom, T., et al., The consensus coding sequences of human breast and colorectal cancers. Science, 2006. 314(5797): p. 268-74.
# NCGC Assay Protocol Summary:
# A concentration-response assay was performed with A549 ARE_Fluc cells which are suspended in 5% FBS OPTI-MEM. Five uL were dispensed into 1536-well white TC-treated plate using the Kalypsys dispenser to achieve a density of 5000 cells/well in all columns except column 1. The plate is incubated at 37deg C at 5% CO2 for 2 hours before 23 nL of compounds are added with the Kalypsys pin tool equipped with a 1,536-pin array containing 10-nL slotted pins (FP1S10, 0.457-mm diameter, 50.8 mm long; V&P Scientific). The control compounds Budesonide and Staurosporine are both added at a concentration of 2mM and Budesonide is also added as a 1:10 titration, starting at 200uM, to achieve dose-response. After an 18-24 hour incubation at 37deg C at 5% CO2, 5ul of medium is added to column 1. Afterwards 1ul of 5x of CellTiter-Fluor (Promega) is added to every well. The plate is then incubated at 37deg C at 5% CO2 for 30 minutes before they are read on the ViewLux (Perkin Elmer) for a fluorescent read Ex=405(10)/Em=525(10) for a 3 second exposure, 2x binning, and high gain. Then 3 uL of 3x BugLite is dispensed into all wells and the plate is incubated at ambient room temperature for 15 minutes. Afterwards another ViewLux read is performed using the clear filter to get a luminescent read with the settings of 40 second exposure, 2x binning, and high gain. Cytotoxicity is assessed through the first fluorescent read and then biochemical activity against Nrf2 is measured in the luminescent read.
# % is set by controls: 0 for no effect and ±100 for the full control effect; potency is the fitted concentration of half-maximal effect.
SMILES,"activity change, negative = inhibition",Potency
Cc1nc2ccccc2c(-c2ccccc2)c1C(=O)c1ccccc1,–,23.1 µM (active)
CN(C)c1ccc(NC(=O)CSc2nc(-c3ccco3)cc(C(F)(F)F)n2)cc1,4.36%,–
COc1ccc(-c2nc3ccccc3s2)cc1NC(=O)COc1ccccc1C,24.6%,–
CNC(=O)c1cccc2nc3ccccc3nc12,–,5.8 µM (active)
CCOc1cc(C2C(C(=O)OC)=C(C)NC3=C2C(=O)c2ccccc23)ccc1O (stereo unspecified),8.61%,–
CCOC(=O)c1cnc(SCC(=O)NCc2ccco2)nc1N,-21.5%,–
CSCCC(NC(=O)COc1ccccc1)C(=O)OCc1ccc(Cl)cc1 (stereo unspecified),-14.7%,–
CC(Sc1oc(-c2ccco2)nc1S(=O)(=O)c1ccc(Br)cc1)c1ccccc1 (stereo unspecified),8.26% [at 9.27 µM],–
CC(=O)c1cccc(S(=O)(=O)N2CCC(n3nnc4cc(F)ccc43)CC2)c1,-2.65%,–
CCCc1nc2c(c(=O)c3ccccc3n2C)c(=O)n1C1CCCCCC1,–,23.1 µM (active)
COc1ccc(CNC(=O)C[C@H]2C[C@H](C(=O)N3CCOCC3)[C@@]3(CCC4CCCC4)c4[nH]c5ccc(Cl)cc5c4CCN3C2=O)cc1OC,–,13 µM (active)
OC(CN=c1sc2ccccc2n1CC(O)COc1ccccc1)COc1ccccc1 (stereo unspecified),–,23.1 µM (active)
CCS(=O)(=O)N1CCCC(C(=O)NCc2ccc(C)cc2)C1 (stereo unspecified),-11%,–
COc1ccc(NS(=O)(=O)c2cc(C(=O)Nc3ccccc3C(=O)O)ccc2C)cc1,12.1%,–
COc1cccc(C2c3c(ncn(-c4cccc(Br)c4)c3=N)Oc3ccc4ccccc4c32)c1 (stereo unspecified),5.52%,–
CC1CN(C(=O)N2CCC(C(=O)NCc3cccs3)CC2)c2ccccc2O1 (stereo unspecified),-14%,–
O=C(CN1CCN(c2ccc(Cl)cc2)CC1)c1ccccc1,-0.714%,–
COc1ccc(Cl)cc1C=CC=Nc1ccc(S(N)(=O)=O)cc1,-33.7%,–
Cc1ccc(OC(=O)CSc2nnc(-c3cccs3)o2)cc1,1.89%,–
C=CC(=O)Nc1ccc(Nc2ccnc(Nc3ccc(N4CCN(C)CC4)cc3)n2)cc1,–,14.6 µM (active)
c1ccc(C(=NNc2nc3ccccc3s2)c2ccccn2)cc1,–,9.2 µM (active)
Cc1ccc(C)c(N2CCN(C(=O)CCc3nc(-c4cccc(C(F)(F)F)c4)no3)CC2)c1,-25.2%,–
COc1ccccc1-c1cc(C(F)(F)F)nc(S(=O)(=O)CCCC(=O)Nc2ccc(F)cc2F)n1,10.4% [at 9.27 µM],–

SMILES,"activity change, negative = inhibition",Potency
CC(=O)c1c(C)[nH]c(C(=O)OCC(=O)Nc2cc(S(=O)(=O)N3CCCCC3)ccc2C)c1C,-24%,–
Cc1ccc(OCc2nc(C#N)c(N3CCCC3)o2)cc1,-20.5%,–
CCN(c1ccccc1)S(=O)(=O)c1cccc(C(=O)NCc2ccccc2CN2CCOCC2)c1,-3.62%,–
CC1CCCN(C(=O)Cn2c(=O)oc3cc(S(=O)(=O)N4CCCCC4C)ccc32)C1 (stereo unspecified),-8.33%,–
Cc1cccc(NS(=O)(=O)c2ccc(C)c(C(=O)NCC(c3ccccc3)N(C)C)c2)c1 (stereo unspecified),-21.8%,–
CCN(CCCNC(=O)c1cc(Nc2ccc(OC)cc2)nc2ccccc12)c1cccc(C)c1,6.69%,–
Cc1ccc(C)c(Cn2c(C(=O)O)c(CNCc3cccs3)c3ccccc32)c1,-15.6%,–
Nc1ccc2c(c1)C(=Cc1cccnc1)c1ccccc1-2,22.3%,–
Cc1ccc(O)c(NC(=O)c2cc(-c3ccc(F)cc3)no2)c1,12.9%,–
C=CCSc1nc2ccccc2[nH]1,7.89%,–
CN(C)CCNC(=O)c1ccc(Cl)c2cc3ccccc3nc12,–,18.4 µM (active)
Cc1nn(-c2ccccc2)c2c1C(c1ccc(F)cc1)C(C#N)=C(N)O2 (stereo unspecified),11.2%,–
Cc1ccc(C(CC(=O)O)NC(=O)c2ccc(S(=O)(=O)N3CCCC3)cc2)cc1 (stereo unspecified),0.991%,–
CCn1c(CN2CCC(C)CC2)nc2cc(NC(=O)c3ccccc3[N+](=O)[O-])ccc21,-4.26%,–
COC(=O)CN1C(=O)CSc2ccc(S(=O)(=O)Nc3cc(C)ccc3C)cc21,10.2%,–
COc1ccc(C(=O)NCc2ccc(Cl)cc2)cc1S(=O)(=O)N1CCCC1,-19.1%,–
CN(C)C(=O)CCc1ccc2c3c([nH]c2c1)[C@]1(CCC2CCCC2)[C@@H](C(=O)N2CCOCC2)C[C@H](CC(=O)NCc2ccco2)C(=O)N1CC3,0.0719%,–
Cc1cc(C)n2ncc(C(=O)N3CCCC3)c2n1,14.2%,–
O=C(Nc1cc(-c2ccccc2)nn1-c1ccccc1F)c1ccc([N+](=O)[O-])cc1,–,20.6 µM (active)
COc1cc(OC)c(OC)cc1/C=N/Nc1ncnc2c1[nH]c1ccc(C)cc12,1.21%,–
CC(=O)c1cccc(OCc2cc(C(=O)NC(C)Cc3cccnc3)no2)c1 (stereo unspecified),7.73%,–
Cc1ccc(S(=O)(=O)N2CCC(C(=O)N3CCCCCCC3)CC2)cc1,-5.3%,–
CC(=O)c1c(C)[nH]c(C(=O)COC(=O)c2cccs2)c1C,-11.4%,–
